# According to PubChem BioAssay:
# Inconclusive results are not listed. Calls of active or inactive are those of the source. Cut-off read from the data, not from the text of the source, unless noted: active = inhibition above about 80%; inactive = the rest.
# Tests used:
# [1] = growth inhibition of DIPG cells – cell-based, MIPE5.0 library, qHTS (AID 1347068; cut-off not given, nearly all actives have IC50 up to about 30 µM); settings: SU-DIPG-XXV viability
# [2] = growth inhibition, single agent or in combination, cell-based, chromothripsis tumors, cisplatin or BGB combos (AID 1671449); settings: LFS_MB_P medulloblastoma cells;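 note: cells exposed for 96 hours; 0% = vehicle DMSO and 100% = killing by high DMSO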
# [3] = growth inhibition, single agent and combos, cell-based, chromothripsis tumors, cisplatin or BGB combos (AID 1671450); settings: HDN33 neuroblastoma cells, stronger effect = higher value;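 note: cells exposed to compound for four days; 0% = vehicle DMSO and 100% = cell killing by high DMSO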
# [4] = growth inhibition, single agents and combos, ICB984, cell-based, cisplatin or BGB combos, synergistic combos for chromothripsis tumors (AID 1671451; call rule not given here;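 note: cells exposed for 96 hours before readout; 0% = vehicle DMSO and 100% = killing by high DMSO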); settings: ICB984 medulloblastoma cells, drug combinations, stronger effect = higher value
# [5] = growth inhibition, single agents and combos, LFS_MB_1R, cell-based, cisplatin or BGB combos, synergistic combos for chromothripsis tumors (AID 1671452); settings: LFS_MB_1R medulloblastoma cells, stronger effect = higher value;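 note: cells exposed for 96 hours before readout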
# [6] = growth inhibition, single agents and combos, HTB85, cell-based, BGB or cisplatin IC20 combos, synergistic combos for chromothripsis tumors (AID 1671453); settings: HTB85 osteosarcoma cells, drug combinations, stronger effect = higher value;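 note: cells exposed for 96 hours before readout; 0% = vehicle DMSO and 100% = high DMSO killing control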
# [7] = growth inhibition, single agents and combos, CRL2098, cell-based, BGB or cisplatin IC20 combos, synergistic combos for chromothripsis tumors (AID 1671454); settings: CRL2098 osteosarcoma cells, drug combinations, stronger effect = higher value;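 note: cells exposed for 96 h before readout; 0% = vehicle DMSO and 100% = killing by high DMSO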
# [8] = growth inhibition, single agents and combos, HD-MB03, cell-based, BGB or cisplatin IC20 combos, synergistic combos for chromothripsis tumors (AID 1671455; in the data active = inhibition above about 83%;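 note: 0% = vehicle DMSO and 100% = high DMSO as cytotoxic control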); settings: HD-MB03 medulloblastoma cells, stronger effect = higher value
# [9] = growth inhibition, single agents and combos, UWB1.289, cell-based, BGB or cisplatin combos, synergistic combos for chromothripsis tumors (AID 1671456); settings: UWB1.289 ovarian carcinoma cells, stronger effect = higher value;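 note: cells exposed to compound for four days; 0% = vehicle DMSO and 100% = killing by high DMSO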
# [10] = growth inhibition, single agents and combos, LFS_MB_2R, cell-based, cisplatin combos, synergistic combos for chromothripsis tumors (AID 1671457); settings: LFS_MB_2R medulloblastoma cells, stronger effect = higher value;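 note: cells exposed to compound for four days before readout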
# [11] = growth inhibition, MDA-MB-436, cell-based, BGB or cisplatin combos, synergistic combos for chromothripsis tumors (AID 1671458; call rule not given here;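 note: cells exposed for 96 hours; 0% = vehicle DMSO and 100% = killing by high DMSO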); settings: MDA-MB-436 breast carcinoma growth inhibition, drug combinations, stronger effect = higher value
# [12] = UWB1.289_BRCA1 ovarian cancer growth, cell-based, BGB or cisplatin combinations (AID 1671459); settings: UWB1.289 BRCA1 ovarian carcinoma, drug combinations, stronger effect = higher value
# [13] = drug combination toxicity in non-malignant astrocytes – cell-based, BGB or cisplatin IC20 combos, cytotoxicity control for chromothriptic childhood tumor combination screen (AID 1671460); settings: Human astrocytes, viability inhibition, drug combinations, at 0.5 µM, stronger effect = higher value;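 note: cells exposed to compounds for 96 hours before viability readout; 0% = vehicle and 100% = killing control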
# [14] = BT084 cell growth, single and combined drugs, ICGC_MB145, cisplatin and BGB IC40 combos (AID 1671461); settings: BT084 medulloblastoma cells, drug combinations, stronger effect = higher value;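 note: cells exposed to drugs for 96 hours; 0% = vehicle DMSO and 100% = high DMSO full killing control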
# [15] = RCMB18 cell growth, single agent and combined, cisplatin and BGB IC40 combos (AID 1671462); settings: RCMB18 medulloblastoma cells, stronger effect = higher value;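 note: cells exposed to compound for four days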
# [16] = CRL1545 cell growth, single agent and combined, cisplatin and BGB IC20 combos (AID 1671464); settings: CRL1545 osteosarcoma cells, stronger effect = higher value;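 note: cells exposed to compound for 96 hours before readout; 0% = vehicle DMSO and 100% = high DMSO killing control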
# [17] = viability loss with induced miR-34 in A549 – imaging, A549 dox-inducible miR-34, nuclei and caspase counts, primary screen (AID 1347080;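 active = compounds whose cell count with miR-34 switched on is under 0.7 times the count with it off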); settings: A549 miR-34 inducible, Hoechst nuclei count, 48 h
# [18] = measured here: combination with BGB IC40, at 0.05 µM
# [19] = measured here: with BGB IC20 combination, at 0.5 µM
# [20] = measured here: with cisplatin IC20 combination, at 0.5 µM
# [21] = measured here: combination with cisplatin, at 0.5 µM
# [22] = measured here: combination with cisplatin, at 5 µM
# [23] = stronger effect = lower value, cell number ratio, induced over uninduced
# [24] = measured here: relative caspase fold change +Dox/-Dox
# [25] = measured here: total cells with miR-34 induction, stronger effect = lower value
# [26] = measured here: total cells without miR-34 induction
compound,measurement,setting,value
O=C(O)C[C@H]1CCc2c1[nH]c1ccc(OCc3ccc(C4CCCC4)c(C(F)(F)F)c3)cc21,outcome,[1],inactive
C=CC(=O)N1CCC(CNc2ncnc(N)c2-c2ccc(Oc3ccccc3)cc2)CC1,outcome,[1],inactive
CS(=O)(=O)c1ccc(-c2nnc(/C=C/c3nnc(-c4ccc(C#N)cc4)o3)n2-c2ccccc2Cl)nc1,outcome,[1],inactive
same,inhibition,"[2]; at 0.5 µM, stronger effect = higher value",1.48% (inactive)
same,inhibition,"[2]; measured here: combination with BGB IC20, at 0.005 µM",2.99%
same,inhibition,"[2]; measured here: combination with BGB IC40, at 0.005 µM",6.48%
same,inhibition,[2]; [18],30.7%
same,inhibition,"[2]; measured here: combination with cisplatin, at 0.5 µM, stronger effect = higher value",-5.01%
same,inhibition,"[2]; measured here: combination with cisplatin, at 5 µM, stronger effect = higher value",-36.6%
same,inhibition,"[3]; BGB combo, at 5 µM",21%
same,inhibition,[3]; at 0.5 µM,30.9% (inactive)
same,inhibition,"[3]; cisplatin combo, at 5 µM",23.5%
same,inhibition,[3]; [19],33.7%
same,inhibition,[3]; [20],23.2%
same,inhibition,"[3]; single agent, at 5 µM",31.3%
same,inhibition,"[4]; BGB IC20 combo, at 0.005 µM",-3.28%
same,inhibition,"[4]; BGB IC40 combo, at 0.005 µM",-14.7%
same,inhibition,"[4]; BGB IC40 combo, at 0.05 µM",-5.67%
same,inhibition,[4]; at 0.5 µM,-26.5% (inactive)
same,inhibition,"[4]; cisplatin combo, at 0.05 µM",-9.85%
same,inhibition,"[4]; cisplatin combo, at 0.5 µM",-33.8%
same,inhibition,"[4]; cisplatin combo, at 5 µM",-19.1%
same,inhibition,"[4]; measured here: 5 uM single agent, at 5 µM",-5.85%
same,inhibition,[5]; at 0.5 µM,-3.64% (inactive)
same,inhibition,[5]; [18],0.706%
same,inhibition,[5]; [21],-21.2%
same,inhibition,[5]; [22],-35.8%
same,inhibition,[6]; at 0.5 µM,15.7% (inactive)
same,inhibition,"[6]; measured here: with BGB IC20, at 0.5 µM",7.63%
same,inhibition,"[6]; measured here: with BGB IC20, at 5 µM",-0.396%
same,inhibition,"[6]; measured here: with cisplatin IC20, at 0.5 µM",4.78%
same,inhibition,"[6]; measured here: with cisplatin IC20, at 5 µM",9.69%
same,inhibition,"[6]; single agent, at 5 µM",38.8%
same,inhibition,[7]; at 0.5 µM,7.89% (inactive)
same,inhibition,"[7]; measured here: combination with BGB at IC20, at 0.5 µM",3.4%
same,inhibition,"[7]; measured here: combination with cisplatin at IC20, at 0.5 µM",15.6%
same,inhibition,[8]; at 0.5 µM,11.5% (inactive)
same,inhibition,"[8]; measured here: combo with BGB at IC20, at 0.5 µM",0.481%
same,inhibition,"[8]; measured here: combo with cisplatin at IC20, at 0.5 µM",19.9%
same,inhibition,[9]; at 0.5 µM,15.3% (inactive)
same,inhibition,"[9]; measured here: inhibition with BGB combination, at 0.05 µM",0.045%
same,inhibition,"[9]; measured here: inhibition with cisplatin combination, at 0.05 µM",15.1%
same,inhibition,[10]; at 0.5 µM,-0.5% (inactive)
same,inhibition,[10]; [21],14.1%
same,inhibition,[10]; [22],-1.82%
same,inhibition,[11]; at 0.5 µM,7.83% (inactive)
same,inhibition,"[11]; measured here: BGB combination, at 0.5 µM",-1.04%
same,inhibition,"[11]; measured here: BGB combination, at 5 µM",-5.11%
same,inhibition,"[11]; measured here: cisplatin combination, at 0.5 µM",9.17%
same,inhibition,"[11]; measured here: cisplatin combination, at 5 µM",11.5%
same,inhibition,"[12]; BGB combination, concentration series, at 5 µM",22.9%
same,inhibition,[12]; at 0.5 µM,12.5% (inactive)
same,inhibition,"[12]; cisplatin combination, concentration series, at 5 µM",17.8%
same,inhibition,[13],40.8% (inactive)
same,inhibition,[13]; measured here: combo with BGB IC20,29.7%
same,inhibition,[13]; measured here: combo with cisplatin IC20,52.2%
same,inhibition,[14]; at 0.5 µM,-12.2% (inactive)
same,inhibition,"[14]; cisplatin combination, at 0.5 µM",3.06%
same,inhibition,"[14]; cisplatin combination, at 5 µM",6.23%
same,inhibition,"[14]; measured here: BGB IC40 combination 0.05 uM, at 0.05 µM",-3.22%
same,inhibition,"[14]; single agent, at 5 µM",-30%
same,inhibition,[15]; at 0.5 µM,3.73% (inactive)
same,inhibition,"[15]; cisplatin combo, at 5 µM",7.03%
same,inhibition,"[15]; measured here: BGB IC40 combination, at 0.05 µM",-6.83%
same,inhibition,[15]; [21],19.3%
same,inhibition,"[15]; single agent, at 5 µM",-0.278%
same,inhibition,[16]; at 0.5 µM,-40.3% (inactive)
same,inhibition,[16]; [19],-43.6%
same,inhibition,[16]; [20],-38.6%
same,inhibition,"[16]; single agent, at 0.05 µM",-1.31%
same,inhibition,"[16]; single agent, at 5 µM",-32.2%
COc1nnc2ccc(N3CCC(c4ccc(OCCN5CCN(C)C(=O)[C@H]5C)cc4)CC3)nn12,outcome,[1],inactive
CC(=O)c1ncc([C@@H](O)[C@H](O)[C@H](O)CO)[nH]1,fold change,[17]; [23],0.931 (inactive)
same,fold change,[17]; [24],2.05
same,cell count,[17]; [25],5900
same,cell count,[17]; [26],6330
CCC1CCCCN1C(=O)n1ncc(C(O)(c2ccccc2)c2ccccc2)n1 (configuration not stated),outcome,[1],inactive
CC(C)CCCCCCC/C=C\C(=O)O,fold change,[17]; [23],0.991 (inactive)
same,fold change,[17]; [24],0.344
same,cell count,[17]; [25],5830
same,cell count,[17]; [26],5880
Cc1ccc(Nc2cc(N[C@@H]3CCCC[C@@H]3N)nnc2C(N)=O)nc1C,outcome,[1],inactive
O=C(O)CCC/C=C\C[C@@H]1[C@@H](/C=C/[C@@H](O)CCc2cccc(C(F)(F)F)c2)[C@H](O)C[C@@H]1O,fold change,[17]; [23],1.01 (inactive)
same,fold change,[17]; [24],1.2
same,cell count,[17]; [25],5710
same,cell count,[17]; [26],5640
O=C(O)c1ccccc1-c1ccc(/C=c2\sc3nc4cc(Br)cnc4n3c2=O)o1,outcome,[1],inactive
